ROS inducer: raises reactive oxygen species in U2OS cancer cells | U2OS ROS induction, H2DCF-DA fluorescence | ROS induction (% of piperlongumine), % at 10 µM | 2% of 46,000 active | AID 624156; in the data active = ROS induction above about 79%, passing the limit was not always enough
Hits are given with their value; - = inactive. The full list was thinned out, with hits kept by preference.

SMILES	ROS inducer
Cc1cc(C2(c3cc(C)c(N)c(C)c3)CCCCC2)cc(C)c1N	-
COc1cccc(-c2cnc3c(c2)C(=O)N([C@H](C)CO)C[C@H](C)[C@H](CN(C)C(=O)Nc2ccc4c(c2)OCO4)O3)c1	94
CCOC(=O)/C(C#N)=C1/CCCN1	-
COc1cc(C(=O)C(C#N)c2nc3ccccc3s2)cc(OC)c1OC (stereo not given)	-
Cc1ccc(S(=O)(=O)Nc2ccc3c(c2)C(=O)N([C@H](C)CO)C[C@H](C)[C@H](CN(C)C(=O)c2ccncc2)OCCCC[C@@H](C)O3)cc1	108
O=C(c1cccs1)N1CCN(c2cc(C(F)(F)F)nc3ccccc23)CC1	-
O=c1c2ccccc2nc(SCc2ccc(Cl)cc2)n1Cc1cccs1	-
O=C(O)CC1(CC2=NS(=O)(=O)c3ccccc3N2)CCCC1	-
CC1=C(C(=O)Nc2ccccc2Cl)C(c2cc(Br)ccc2OCC(N)=O)NC(=S)N1 (stereo not given)	-
O=C(Cc1c(F)cccc1Cl)Nc1ccc2nc3n(c(=O)c2c1)CCCCC3	-
CCCn1c(=N)c(C(=O)OC)cc2c(=O)n3ccccc3nc21	-
Cc1ccc(S(=O)(=O)Nc2ccc3c(c2)CC(=O)N([C@H](C)CO)C[C@H](C)[C@H](CN(C)S(=O)(=O)c2ccccc2)O3)cc1	-
COc1ccc(OC)c(NC(=O)CSc2nncc3ccccc23)c1	-
COc1ccc2c(c1)C(=O)/C(=C/c1ccc(N(C)C)cc1)CC2	122
CC(C)(C)C1CCC2(CC1)C(C#N)C2(C#N)C(=O)c1ccccc1 (stereo not given)	159
O=C1/C(=C\c2c[nH]c3ccccc23)C(c2ccccc2)Oc2ccccc21 (stereo not given)	-
CC(C)c1nc2ccccc2n1Cc1ccccc1Cl	-
C[C@@H]1CN([C@H](C)CO)C(=O)Cc2cc(NC(=O)Nc3ccc4c(c3)OCO4)ccc2O[C@H]1CN(C)CC1CC1	127.8
C[C@H]1CN([C@@H](C)CO)C(=O)Cc2cc(NS(=O)(=O)c3ccc(Cl)cc3)ccc2O[C@H]1CN(C)Cc1ccc2c(c1)OCO2	-
C[C@H]1CN([C@@H](C)CO)C(=O)c2cccc(NC(=O)Nc3cccc4ccccc34)c2O[C@@H]1CN(C)S(=O)(=O)c1ccccc1	-
Cc1cc(NC(=O)C2CCCCC2C(=O)O)ccc1NC(=O)c1ccccc1 (stereo not given)	126
Cc1ccc(-c2cc(C(=O)NCc3ccccn3)no2)cc1	-
CC(C)Cc1ccc(C(C)C(=O)Nc2ccc(Cl)cc2)cc1 (stereo not given)	-
COc1ccc(CC(=O)Sc2nc3ccccc3s2)cc1	-
COC(=O)c1c(NC(=S)Nc2nc(C)cc(C)n2)sc2c1CCC(C)C2 (stereo not given)	-
SMILES	ROS inducer
COc1cc(CCC(=O)N2CCC=CC2=O)cc(OC)c1OC	137
CC(=O)c1ccc(NC(=O)CSc2ncnc3c2sc2nc4c(cc23)COC(C)(C)C4)cc1	-
O=C(NCCc1csc2nc(-c3ccccc3)nn12)c1cccs1	-
C[C@H](CO)N1C[C@H](C)[C@H](CN(C)C(=O)Nc2cccc3ccccc23)Oc2ccc(NS(=O)(=O)c3ccccc3)cc2CC1=O	-
CCCN(CCC)C(=O)CSc1nc2ccsc2c(=O)n1-c1ccc(Br)cc1	-
CC1=CC(C)C(C(=O)O)C(C(=O)Nc2ccccc2)C1 (stereo not given)	-
COc1cc2c(cc1NC(=O)Cc1ccccc1)oc1ccccc12	-
COc1cc(C2NC(=S)NC(C)=C2C(=O)Nc2ccccc2Cl)ccc1OCC#N (stereo not given)	103
C[C@H]1CN([C@@H](C)CO)C(=O)Cc2cc(N(C)C)ccc2O[C@@H]1CN(C)Cc1ccc(Oc2ccccc2)cc1	135
COc1cc(/C=C/C(=O)CC(=O)/C=C/c2ccc(O)c(OC)c2)ccc1O	-
COCCOC(=O)N1C(=O)[C@@]2(c3cc(C#CC4=CCCCC4)ccc31)[C@H](c1ccc(O)cc1)N1[C@H](c3ccccc3)[C@H](c3ccccc3)OC(=O)[C@H]1[C@@H]2C(N)=O	-
COCCOC(=O)N1C(=O)[C@@]2(c3cc(C#CC4(O)CCCCCC4)ccc31)[C@H](C(=O)N1CCN(c3ncccn3)CC1)[C@H]1C(=O)O[C@H](c3ccccc3)[C@H](c3ccccc3)N1[C@@H]2c1ccc(O)cc1	-
CC(=O)N1CCC(N(C(=O)Nc2ccccc2)C2CCCC2)CC1	-
CCOc1ccc(-c2nc(C#N)c(N(C)C)o2)cc1	-
O=c1ccnc(SCc2ccc(Cl)cc2)[nH]1	-

Screening results as filed in PubChem BioAssay.
